Assay outcomes (PubChem BioAssay)
This is a sample that favours compounds with a hit; in the whole collection about 12% have one here.
Sm TGR inh: qHTS Assay for the Inhibitors of Schistosoma Mansoni Peroxiredoxins; Schistosoma mansoni thioredoxin glutathione reductase (TGR), Q962Y6; purified TGR, DTNB reduction, TNB absorbance 405 nm; Potency, µM (titrated, usually from 114 µM), actives largely listed as inhibitors; 360,000 tested, 3% active; AID 485364, 2010; further: nearly all actives have a fitted effect of over 60% in size
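First, TGR (20 nM dispensed) and NADPH were mixed with compound. Second, a 15 min room-temperature incubation followed. Third, further NADPH and then DTNB were added to start the reaction. Finally, TNB absorbance was monitored kinetically.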
Pf growth 96h: Primary qHTS for delayed death inhibitors of the malarial parasite plastid, 96 hour incubation | P. falciparum luciferase reporter growth, 96 h | 320,000 tested, 6.9% active | Potency, µM (doses to about 28.7 µM), actives largely listed as inhibitors | AID 504834, 2011
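P. falciparum expressing integrated firefly luciferase, in erythrocytes at 2% hematocrit, 0.05% parasitemia, incubated with compounds 96 h at 37 C, 5% CO2. Growth inhibition read as loss of luminescence; two-generation exposure targets delayed-death apicoplast inhibitors.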
SARS PLP yeast: qHTS of Yeast-based Assay for SARS-CoV PLP; S. cerevisiae expressing SARS-CoV PLpro, growth rescue; 330,000 tested, 0.19% active; Potency, µM (titrated, usually from 32.9 µM), most hits filed as activators; calls by dose curve; further: nearly all actives have a fitted effect of over 55% in size
Pf growth 48h: Primary qHTS for delayed death inhibitors of the malarial parasite plastid, 48 hour incubation | Potency, µM (titrated, usually from 28.7 µM), hits mostly inhibitors | 310,000 tested, 5.9% active | AID 504832, 2011 | P. falciparum luciferase growth in erythrocytes, 48 h
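Firefly luciferase activity from engineered P. falciparum reports growth; inhibitors lower the luminescent signal. Cultures contained 2% hematocrit erythrocytes at 0.1% final parasitemia.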
Of the large screens only hits and unclear results are named; the others gave an inactive call. Unless noted, the call rests on the fitted dose curve; in most records, active means well fitted curve in the direction sought with a large enough effect; inconclusive means small, poorly fitted or top-dose-only effect, or another doubt; inactive means no such curve, though single readings can be large; an effect the other way counts as inactive or inconclusive.

COc1cc(OC)c2ccc(=O)oc2c1C(CC(=O)N1CCN(c2ccccc2)CC1)c1ccc2c(c1)OCO2 (configuration not stated)	Pf growth 96h 13.1µM, Pf growth 48h 11.7µM
Cc1ccccc1-c1nc(CS(=O)(=O)CC(=O)N2CCN(C)CC2)c(C)o1	none
CC1=NN(/C(=N\c2nnc(C)s2)Nc2ccccc2)[C@H](c2cccc3ccccc23)S1	Pf growth 96h 9.3µM, Pf growth 48h 6.6µM
Cc1ccc(NS(=O)(=O)c2ccc(-c3ccc(=O)[nH]n3)o2)cc1N(C)C	none
CCn1c(SCC(=O)NC2=NCCS2)nnc1C(C)NC(=O)c1ccc(Cl)cc1 (configuration not stated)	none
CN(C)c1nc(NCc2ccccc2)nc(N/N=C/c2ccc3c(c2)OCO3)n1	Pf growth 96h inconclusive, Pf growth 48h 12µM
CCn1c(SCC(=O)Nc2ccc3c(c2)OCO3)nc2c(c1=O)SC(C)C2 (configuration not stated)	Pf growth 96h inconclusive, Pf growth 48h inconclusive
Cc1cccc(-c2noc(Cc3ccc(Cl)cc3)n2)c1	Pf growth 96h inconclusive
O=[N+]([O-])c1cc(/C=N\Nc2nccs2)ccc1O	Sm TGR inh 28.2µM, Pf growth 48h inconclusive (no result: Pf growth 96h)
Cc1ccccc1-n1nc(C)c2cc(C(=O)N3CCN(S(=O)(=O)c4ccc(F)cc4)CC3)sc21	Pf growth 48h 4.7µM (no result: Pf growth 96h)
CC1(C)CC(C)(c2ccc(O)cc2O)N(c2cccc(Cl)c2)C(=S)N1 (configuration not stated)	Pf growth 96h inconclusive, Pf growth 48h 4.15µM
CSCCC1NC2(C(=O)Nc3c2ccc(Cl)c3C)[C@@H]2C(=O)N(C3CCCC3)C(=O)[C@H]12 (some centres not stated)	Pf growth 48h inconclusive (no result: Pf growth 96h)
C=CCn1c(SCC(=O)Nc2cccc3ccccc23)nc(O)c(CC)c1=O	Pf growth 96h 9.28µM (no result: Pf growth 48h)
Cc1ccc(CNC(=O)CC(C)CC2=NS(=O)(=O)c3ccccc3N2)cc1 (configuration not stated)	none (no result: Pf growth 96h, SARS PLP yeast, Pf growth 48h)
Cc1cccc(CNC(=O)c2ccc(NC(=O)N3CCSc4ccccc43)cc2)c1	none (no result: Pf growth 96h, SARS PLP yeast, Pf growth 48h)
O=C(NC(=S)NC1CCN(Cc2ccccc2)CC1)c1ccc(F)cc1	Pf growth 96h inconclusive (no result: Pf growth 48h)
COc1ccccc1NS(=O)(=O)c1cccc(NS(=O)(=O)c2ccc(Cl)c(C(=O)O)c2)c1	none (no result: Sm TGR inh, Pf growth 96h, Pf growth 48h)
CCCc1nnc2n1N=C(c1ccc(C)cc1)CS2	Sm TGR inh 45µM, Pf growth 96h inconclusive
O=C(Nc1ccc(-c2nc3ccccc3o2)c(O)c1)c1cc(-n2cnnc2)ccc1Cl	Pf growth 48h 9.3µM
O=C(O)/C=C/c1cn(-c2ccccc2)nc1-c1cccc([N+](=O)[O-])c1	none
COc1ccc(NC(=O)CSc2nnc(-c3cccnc3)s2)cc1	Pf growth 96h 6.6µM
O=C(OCn1ncc(Cl)c(Cl)c1=O)c1cccc(C(F)(F)F)c1	Sm TGR inh 5.6µM, Pf growth 96h inconclusive
O=C(O)CNc1nc(-c2ccccc2)nc2c1oc1ccccc12	none
CCOC(=O)c1c(C)oc2nc(C)nc(NCc3ccccc3Cl)c12	none (no result: Pf growth 96h, SARS PLP yeast, Pf growth 48h)
COc1ccc(S(=O)(=O)N2CCCC(C(=O)NCCN3CCOCC3)C2)cc1C (configuration not stated)	Pf growth 48h inconclusive
CNC(=O)COC(=O)c1c2c(nc3ccccc13)CCC2	Pf growth 96h inconclusive, Pf growth 48h 13µM
Cc1ccc(S(=O)(=O)N2CCOCC2)cc1NC(=O)CN1C(=O)NC2(CCCC2)C1=O	none (no result: Sm TGR inh, Pf growth 96h, Pf growth 48h)
CCOC(=O)c1ccc2ncc(C(=O)OCC)c(NCCc3ccc(OC)c(OC)c3)c2c1	none (no result: Pf growth 96h, SARS PLP yeast, Pf growth 48h)
CC(C)(Oc1ccc(Cl)cc1)C(=O)N(Cc1ccccc1)c1ccccn1	Pf growth 96h 1.85µM, Pf growth 48h inconclusive
CCC(=O)Nc1cccc(C(=O)Nc2nccs2)c1	none
CCC(Oc1ccccc1)C(=O)N1CCN(Cc2cc(=O)n3nc(-c4cccc(C)c4)sc3n2)CC1 (configuration not stated)	none (no result: Pf growth 96h, SARS PLP yeast, Pf growth 48h)
Cc1ccc(CNC(=O)C23CN(Cc4ccccc4)CC2C(c2cccc([N+](=O)[O-])c2)=NO3)cc1 (configuration not stated)	Pf growth 96h inconclusive, Pf growth 48h 10.4µM
COCCn1c(-c2ccco2)csc1=Nc1cccnc1	Sm TGR inh inconclusive, Pf growth 48h inconclusive (no result: Pf growth 96h)
Cc1nc(NC2=NCN(C3CCCCC3C)CN2)nc2ccccc12 (configuration not stated)	Pf growth 96h inconclusive, Pf growth 48h 13.1µM
Cn1c(=O)c2cc(C(=O)Nc3cccc(C#N)c3)sc2c2ccccc21	none (no result: Pf growth 96h, SARS PLP yeast, Pf growth 48h)
COc1ccc(CNC(=O)c2cnc3sc(N4CCC(C)CC4)nn3c2=O)c(OC)c1	none (no result: Pf growth 96h, SARS PLP yeast, Pf growth 48h)
CCc1cccc(C)c1NC(=O)C(CC)Sc1nncn2c1cc1occc12 (configuration not stated)	none (no result: Pf growth 96h, SARS PLP yeast, Pf growth 48h)
Cc1ccc2c(CN3CCCCC3CCO)cc(=O)oc2c1 (configuration not stated)	Sm TGR inh 25µM
COc1cccc(Cn2c(Oc3cccc(C)c3)nc3c2c(=O)n(C)c(=O)n3C)c1	Pf growth 48h inconclusive
COC(=O)Cn1cc(/C=C/c2cc[n+](C)cc2)c2ccccc21	Pf growth 48h inconclusive
Cc1cccc(NS(=O)(=O)c2ccc(C)c(C(=O)NCC(c3ccco3)N3CCCCC3)c2)c1 (configuration not stated)	Pf growth 96h inconclusive, Pf growth 48h 13µM
CCOC(=O)N1CCN(Cc2nc3cc(NC(=O)c4cccs4)ccc3n2C)CC1	Pf growth 48h inconclusive
O=C(CSc1nc2[nH]ncc2c(=O)n1-c1ccccc1Br)NCc1ccco1	Sm TGR inh 22.4µM, Pf growth 48h 11.7µM
Cc1ccc(-c2noc(CCC(=O)NCCCN3CCN(c4cccc(Cl)c4)CC3)n2)cc1	Pf growth 48h 9.3µM
COc1ccc(OC)c(C2=Nn3c(nnc3-c3cc(OC)c(OC)c(OC)c3)SC2)c1	Pf growth 48h 6.6µM
Cc1cccn2c(=O)c3cc(C(=O)NCCN4CCOCC4)c(=N)n(CCN4CCOCC4)c3nc12	Pf growth 48h inconclusive
COc1ccccc1CNC(=O)C(NC(=O)c1ccc(C)cc1)C(C)C (configuration not stated)	Pf growth 96h inconclusive
COc1ccccc1CCNC(=O)C(=O)NCC1OCCN1S(=O)(=O)c1ccc([N+](=O)[O-])cc1 (configuration not stated)	Pf growth 96h inconclusive, Pf growth 48h inconclusive
Cc1ccc(-c2nn(Cc3ccccc3)cc2C(=O)N2CCN(c3ccccn3)CC2)cc1	Pf growth 96h inconclusive, Pf growth 48h 13.1µM
COc1ccccc1OCC(=O)NCC1(N2CCOCC2)CCCCC1	none (no result: Pf growth 96h, SARS PLP yeast, Pf growth 48h)
O=C(Nc1ccccc1-c1ccccc1NC(=O)c1ccco1)c1ccco1	Sm TGR inh inconclusive, Pf growth 96h inconclusive, Pf growth 48h 10µM
